About 2,000 (36%) of roughly 5,500 compounds were called active. Another 18% or so got no clear call; they are omitted. Cut-off read from the data, not from the text of the source: active = normalized growth mostly below about 0.91 (no sharp cut-off); inconclusive = no clear call, values can overlap the other calls; inactive = mostly above about 0.92. This is one part of the list.
Assay: chemical genetic growth profiling, strain panel (AID 1159580);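 note: tested at 20 µM; growth read once vehicle control cultures reached saturation at 30 °C; 1 = growth at the plate median or of vehicle wells; lower values mean less growth of the strain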
Details: growth OD

Measured: normalized growth

C/C1=C\CC(C)(C)/C=C/CC2(C)OC2CC1 (stereo unspecified)
inactive: S. cerevisiae deletion strains, locus YBR021W, strain FUR4, active compounds read low 1.02 | S. cerevisiae deletion strains, locus YBR229C, strain ROT2, active compounds read low 1.01 | S. cerevisiae deletion strains, locus YCL029C, strain bik1, active compounds read low 0.999 | S. cerevisiae deletion strains, locus YDL035C, strain GPR1, active compounds read low 0.998 | S. cerevisiae deletion strains, locus YDL074C, strain BRE1, active compounds read low 1.01 | S. cerevisiae deletion strains, locus YDL101C, strain DUN1, active compounds read low 1.03 | S. cerevisiae deletion strains, locus YDL185W, strain tfp1, active compounds read low 1.01 | S. cerevisiae deletion strains, locus YDL192W, strain arf1, active compounds read low 1.01 | S. cerevisiae deletion strains, locus YDR101C, strain arx1, active compounds read low 0.968 | S. cerevisiae deletion strains, locus YDR150W, strain NUM1, active compounds read low 1.01 | S. cerevisiae deletion strains, locus YDR162C, strain NBP2, active compounds read low 1 | S. cerevisiae deletion strains, locus YDR318W, strain mcm21, active compounds read low 0.997 | S. cerevisiae deletion strains, locus YDR388W, active compounds read low 1.01 | S. cerevisiae deletion strains, locus YDR502C, strain sam2, active compounds read low 1.03 | S. cerevisiae deletion strains, locus YEL061C, strain CIN8, active compounds read low 1.01 | S. cerevisiae deletion strains, locus YER110C, active compounds read low 1.02 | S. cerevisiae deletion strains, locus YER155C, strain BEM2, active compounds read low 1 | S. cerevisiae deletion strains, locus YER167W, strain BCK2, active compounds read low 1 | S. cerevisiae deletion strains, locus YGL078C, strain dbp3, active compounds read low 1.01 | S. cerevisiae deletion strains, locus YGL086W, strain mad1, active compounds read low 1.01 | S. cerevisiae deletion strains, locus YGL248W, strain PDE1, active compounds read low 1.04 | S. cerevisiae deletion strains, locus YGR135W, strain pre9, active compounds read low 1.05 | S. cerevisiae deletion strains, locus YGR252W, strain gcn5, active compounds read low 1.05 | S. cerevisiae deletion strains, locus YHR030C, strain SLT2, active compounds read low 1 | S. cerevisiae deletion strains, locus YHR079C, strain IRE1 (second series), active compounds read low 1.01 | S. cerevisiae deletion strains, locus YHR094C, strain hxt1, active compounds read low 1.02 | S. cerevisiae deletion strains, locus YHR129C, strain ARP1, active compounds read low 1.01 | S. cerevisiae deletion strains, locus YHR200W, strain rpn10, active compounds read low 1.01 | S. cerevisiae deletion strains, locus YIL066C, strain RNR3, active compounds read low 1.01 | S. cerevisiae deletion strains, locus YIL073C, strain SPO22, active compounds read low 1.04 | S. cerevisiae deletion strains, locus YIL125W, strain kgd1, active compounds read low 1.01 | S. cerevisiae deletion strains, locus YIR030C, strain dcg1, active compounds read low 0.999 | S. cerevisiae deletion strains, locus YJL095W, strain BCK1, active compounds read low 1.08 | S. cerevisiae deletion strains, locus YJL134W, strain LCB3, active compounds read low 1 | S. cerevisiae deletion strains, locus YJL168C, strain set2, active compounds read low 1.02 | S. cerevisiae deletion strains, locus YJL187C, strain SWE1 (second series), active compounds read low 1.03 | S. cerevisiae deletion strains, locus YJR043C, strain POL32, active compounds read low 0.99 | S. cerevisiae deletion strains, locus YJR075W, strain HOC1, active compounds read low 1.01 | S. cerevisiae deletion strains, locus YKL009W, strain mrt4, active compounds read low 1.01 | S. cerevisiae deletion strains, locus YKL068W, active compounds read low 1 | S. cerevisiae deletion strains, locus YKL085W, strain MDH1 (second series), active compounds read low 1.01 | S. cerevisiae deletion strains, locus YKL085W, strain MDH1, active compounds read low 1.01 | S. cerevisiae deletion strains, locus YKR001C, strain vps1, active compounds read low 0.998 | S. cerevisiae deletion strains, locus YLR039C, strain RIC1, active compounds read low 1.04 | S. cerevisiae deletion strains, locus YLR058C, strain SHM2, active compounds read low 1.01 | S. cerevisiae deletion strains, locus YLR102C, strain apc9, active compounds read low 1.01 | S. cerevisiae deletion strains, locus YLR262C, strain YPT6, active compounds read low 1.07 | S. cerevisiae deletion strains, locus YLR268W, strain sec22, active compounds read low 0.99 | S. cerevisiae deletion strains, locus YLR342W, strain FKS1 (second series), active compounds read low 1.02 | S. cerevisiae deletion strains, locus YLR371W, strain rom2, active compounds read low 0.984 | S. cerevisiae deletion strains, locus YLR418C, strain cdc73, active compounds read low 1.08 | S. cerevisiae deletion strains, locus YML016C, strain PPZ1, active compounds read low 1 | S. cerevisiae deletion strains, locus YML032C, strain rad52, active compounds read low 1 | S. cerevisiae deletion strains, locus YML124C, strain tub3, active compounds read low 1 | S. cerevisiae deletion strains, locus YMR078C, strain ctf18, active compounds read low 1.01 | S. cerevisiae deletion strains, locus YMR223W, strain ubp8, active compounds read low 1.01 | S. cerevisiae deletion strains, locus YMR263W, strain SAP30, active compounds read low 1.02 | S. cerevisiae deletion strains, locus YMR307W, strain GAS1, active compounds read low 0.978 | S. cerevisiae deletion strains, locus YNL067W, strain RPL9B, active compounds read low 1.02 | S. cerevisiae deletion strains, locus YNL153C, strain GIM3, active compounds read low 1.03 | S. cerevisiae deletion strains, locus YNL233W, strain BNI4, active compounds read low 1.03 | S. cerevisiae deletion strains, locus YNL250W, strain rad50, active compounds read low 1.01 | S. cerevisiae deletion strains, locus YNL271C, strain bni1, active compounds read low 1.01 | S. cerevisiae deletion strains, locus YNL298W, strain CLA4, active compounds read low 0.995 | S. cerevisiae deletion strains, locus YNL307C, strain MCK1, active compounds read low 1.03 | S. cerevisiae deletion strains, locus YNR052C, strain pop2, active compounds read low 1.01 | S. cerevisiae deletion strains, locus YOL006C, strain TOP1, active compounds read low 1 | S. cerevisiae deletion strains, locus YOL012C, strain htz1 1.6 | S. cerevisiae deletion strains, locus YOL147C, strain pex11, active compounds read low 1.01 | S. cerevisiae deletion strains, locus YOR061W, strain CKA2, active compounds read low 0.994 | S. cerevisiae deletion strains, locus YOR069W, strain VPS5, active compounds read low 1.01 | S. cerevisiae deletion strains, locus YOR136W, strain idh2, active compounds read low 1 | S. cerevisiae deletion strains, locus YOR144C, strain elg1, active compounds read low 1 | S. cerevisiae deletion strains, locus YOR184W, strain ser1, active compounds read low 0.986 | S. cerevisiae deletion strains, locus YOR316C, strain cot1, active compounds read low 1 | S. cerevisiae deletion strains, locus YPR119W, strain clb2, active compounds read low 1.02 | S. cerevisiae deletion strains, locus YPR141C, strain kar3, active compounds read low 1.01 | S. cerevisiae deletion strains, locus YPR163C, strain tif3, active compounds read low 1.02 | S. cerevisiae deletion strains, locus YPR167C, strain met16, active compounds read low 1.02 | S. cerevisiae deletion strains, strain wtn01, active compounds read low 0.974 | S. cerevisiae strains, strain wild type, active compounds read low 1.01

Reference: PubChem BioAssay AID1159580 (chemical genetic matrix, 2015)
